Results as given in PubChem BioAssay AID651640 (Broad Institute, 2012).
Screen size: about 350,000 compounds; about 6,000 (1.7%) were called active. Roughly 5% stayed inconclusive and do not appear here. The sample holds actives, similar compounds and a random draw of the others, so the mix is not that of the screen. Values without a mark were called inactive. Cut-off read from the data, not from the text of the source: active = CPE inhibition above about 20% (passing the limit was not always enough); inconclusive = no clear call, values can overlap the other calls; tested in BHK-21 cells.

Experiment: protection of cells from dengue 2 killing – plate reader, single concentration, primary screen (AID 651640);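 note: 0% = median of neutral control wells and 100% = median of positive control wells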
Conditions: DENV2-infected cells, cytopathic effect rescue, at 9.99 µM, hits give high values

SMILES	CPE inhibition
CN1c2ccc(Br)cc2[C@H]2[C@H](CCN2S(=O)(=O)c2ccc(F)cc2)[C@@H]1CO	0.0605%
C[C@H]1CCCCO[C@H](CN(C)CC2CC2)[C@@H](C)CN([C@@H](C)CO)C(=O)c2cc(NS(C)(=O)=O)ccc2O1	2.25%
O=c1[nH]c(-c2ccccc2)cn1C1CCN(Cc2ccc(-c3nc4ccc(F)cc4nc3-c3ccccc3)cc2)CC1	33.2% (active)
CO[C@@H]1CN(C)C(=O)c2ccc(NS(=O)(=O)c3ccc(Cl)cc3)cc2OC[C@H](C)N(C(=O)NC(C)C)C[C@H]1C	9.25%
C[C@H]1CN([C@@H](C)CO)C(=O)Cc2cc(NC(=O)CCCCCC(=O)Nc3ccccc3N)ccc2O[C@H]1CN(C)C(=O)Nc1ccc(F)cc1	6.87%
O=C(C[C@@H]1C[C@H]2c3cc(NC(=O)NC4CCCCC4)ccc3O[C@H]2[C@H](CO)O1)NCc1ccncc1	-3.13%
C[C@H]1CN([C@@H](C)CO)C(=O)c2ccccc2-c2ccccc2CO[C@H]1CN(C)S(=O)(=O)c1cccc(C#N)c1	99.5% (active)
CO[C@H]1CN(C)C(=O)c2cc(NC(=O)c3cnccn3)ccc2OC[C@H](C)N(C(=O)C2CC2)C[C@H]1C	7.36%
C[C@H](O)C#Cc1ccc2c(c1)O[C@H](CN(C)Cc1ccccn1)[C@@H](C)CN([C@@H](C)CO)S2(=O)=O	3.01%
O=C(C1CCCC1)N1[C@@H](CO)[C@@H](c2ccccc2)C12CN(Cc1ccc(F)cc1)C2	-1.84%
CO[C@H]1CN(C)C(=O)c2ccc(NC(=O)Nc3c(C)noc3C)cc2OC[C@@H](C)NC[C@H]1C	1.98%
CCS(=O)(=O)Nc1ccc2c(c1)C(=O)N(C)[C@H]1CC[C@@H](CC(=O)N3CCCCC3)O[C@H]1CO2	-4.09%
COC(=O)[C@]12C[C@H](CC(=O)N3CCN(C(=O)C4CC4)CC3)C(=O)N(Cc3ccc4c(c3)OCO4)C1=C[C@H](C(C)(C)C)O[C@@H]2C	0.269%
Cc1ccc(N2CC(C(=O)N3CCC4(CC3)CC(=O)c3ccccc3O4)CC2=O)cc1C (stereo not drawn)	-6.93%
CCc1cccc(NC(=O)O[C@H]2[C@H](OC(=O)Nc3ccccc3-c3ccccc3)[C@H](OC(=O)Nc3ccccc3-c3ccccc3)[C@@H](OC)O[C@@H]2CO)c1	1.23%
CCCCCCCCCCCCN1[C@@H](CC(C)=O)c2cc(F)cc(F)c2S1(=O)=O	37.7% (active)
COc1ccc(C#Cc2ccc3c(c2)[C@H]2[C@H](CCN2Cc2nccs2)[C@@H](CO)N3)cc1	27.7% (active)
C[C@@H]1CN([C@H](C)CO)C(=O)Cc2cc(NC(=O)c3ccncc3)ccc2O[C@H]1CN(C)S(=O)(=O)c1cccs1	19.1%
C[C@@H]1CN([C@@H](C)CO)C(=O)c2cccc(NC(=O)C3CCOCC3)c2O[C@H]1CN(C)C(=O)NC1CCCCC1	-1.68%
COc1cccc(-c2ccc([C@H]3[C@H](CO)N4CCCCN(S(=O)(=O)c5cccs5)C[C@@H]34)cc2)c1	-2.61%
CCN(CC)S(=O)(=O)c1ccc(C)c(NC(=O)COc2ccc(Br)cc2Cl)c1	52.1% (active)
O=C(Cc1ccncc1)N1C[C@@H]2N[C@H](C1)C2c1ccc(-c2ccc(F)cc2)cc1 (stereo partly drawn)	21.5% (active)

SMILES	CPE inhibition
O=C(C1CCCC1)N1CC2(C1)[C@H](c1ccccc1)[C@H](CO)N2CCC(F)(F)F	-9.33%
C[C@@H]1CCCCO[C@@H](CN(C)C(=O)CCC(F)(F)F)[C@H](C)CN([C@@H](C)CO)C(=O)c2cc(NC(=O)CCCN(C)C)ccc2O1	3.1%
C[C@@H]1CCCCO[C@@H](CN(C)Cc2ccc(C(=O)O)cc2)[C@H](C)CN([C@H](C)CO)C(=O)c2cc(NC(=O)Nc3ccc(F)cc3)ccc2O1	4.69%
Cc1cc(F)ccc1S(=O)(=O)Nc1ncnc2scc(-c3ccc(F)cc3)c12	46.8% (active)
CO[C@H]1CN(C)C(=O)c2cc(NS(=O)(=O)c3ccc(C)cc3)ccc2OC[C@H](C)NC[C@H]1C	-0.879%
C[C@@H]1CCCCO[C@H](CN(C)S(=O)(=O)c2cn(C)cn2)[C@@H](C)CN([C@@H](C)CO)C(=O)c2cc(NC(=O)c3ccncc3)ccc2O1	1.9%
O=C(C[C@H]1C[C@H]2c3cc(NC(=O)Cc4ccncc4)ccc3O[C@H]2[C@@H](CO)O1)NCc1cccc(F)c1	-1.57%
O=C(O)c1ccc(N/N=C/c2cn(-c3ccccc3)nc2-c2cccs2)cc1	-1.67%
CNS(=O)(=O)c1cccc(C(=O)OCC(=O)N2c3ccccc3NC(=O)C2(C)C)c1	28.3% (active)
CN1C(=O)c2cc(NC(=O)C3CCOCC3)ccc2OC[C@H]2O[C@@H](CC(=O)NCC3CCCCC3)CC[C@@H]21	1.63%
CO[C@@H]1CN(C)C(=O)c2cc(NC(=O)C3CCOCC3)ccc2OC[C@H](C)N(Cc2cccnc2)C[C@@H]1C	-1.61%
COc1ccc(NC(=O)N(C)C[C@H]2OCCCC[C@@H](C)Oc3ccc(NS(=O)(=O)c4ccc(F)cc4)cc3C(=O)N([C@H](C)CO)C[C@H]2C)cc1	10.2%
CO[C@H](CN(C)S(=O)(=O)c1ccc(Cl)cc1)[C@@H](C)CN(Cc1ccccc1Cl)[C@H](C)CO	2.31%
C[C@H]1CN([C@@H](C)CO)C(=O)c2cccc(NC(=O)C3CCOCC3)c2O[C@H]1CN(C)S(C)(=O)=O	12.7%
CC1(C)CN(CCc2ccccc2)C(=O)[C@H]1CC(=O)Nc1ccc(Br)cc1	0.989%
CCC(=O)Nc1ccc2c(c1)C(=O)N(C)C[C@H](OC)[C@@H](C)CN(Cc1cccnc1)[C@H](C)CO2	3.46%
O=C(NC(=S)Nc1ccc(Cl)cc1Cl)C1CC1	86.2% (active)
Cc1noc(C)c1S(=O)(=O)N(C)C[C@@H]1OCCCC[C@@H](C)Oc2ccc(NS(=O)(=O)c3ccccc3)cc2C(=O)N([C@H](C)CO)C[C@@H]1C	-8.98%
CCCNC(=O)C[C@@H]1CC[C@H]2[C@@H](COC[C@H](O)CN2C(=O)Nc2ccc(Cl)c(Cl)c2)O1	2.89%
C[C@@H]1CN([C@H](C)CO)C(=O)c2cccc(NS(=O)(=O)c3ccc(Cl)cc3)c2O[C@@H]1CN(C)C(=O)Nc1cccc2ccccc12	-5.49%
Cc1cccn2c(CNCC(C)Oc3cccnc3)c(C(=O)N3CCOCC3)nc12 (stereo not drawn)	5.69%
